Experimental findings from PubChem BioAssay (NCATS) are described below.

Assay [1] concerns the target Aldehyde dehydrogenase, mitochondrial (Homo sapiens) (UniProt P05091). The assay can be described thus: qHTS for Inhibitors of the Aldehyde Dehydrogenase Family (ALDH2) Primary screen (AID 2061308).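 Further: plate controls were vehicle for no effect and reference inhibitor for full effect; nearly all actives have a fitted effect of over 55% in size.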 As to conditions: ALDH2 enzyme inhibition qHTS, 1536-well; series mostly up to 56 µM. Background: In qHTS, concentration-response curves come from the screen itself.
For assay [2], the target named is Retinaldehyde dehydrogenase 3 (Homo sapiens) (UniProt P47895). The assay can be described thus: qHTS for Inhibitors of the Aldehyde Dehydrogenase Family (ALDH1A3) Primary screen (AID 2061315).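 Further: plate controls were DMSO vehicle for no effect and reference inhibitor for full effect.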 As to conditions: ALDH inhibition qHTS; series mostly up to 56 µM.
Assay [3] in a line: BET inhibitor-based combinations targeting novel dependencies in MECOM-rearranged (r) AML: OCI-AML3 cell line (AID 2202232). Further: nearly all actives have a fitted effect of over 35% in size. Further: potency means the concentration at half of the fitted maximal effect. As to conditions: CellTiter-Glo luminescence, 48 h; Potency: OCI-AML3 viability; series mostly up to 46 µM. In short, it runs like this:
(§1)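 Cells were plated at 500 per well and exposed to an 11-point dose series of each drug for 48 hr. Viability was measured by CellTiter-Glo luminescence, normalized to DMSO and empty-well controls, and summarized as AUC and per-cell-line Z-AUC.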

Assay [4] is described as follows: BET inhibitor-based combinations targeting novel dependencies in MECOM-rearranged (r) AML: HNT-34 cell line (AID 2202234). Further: nearly all actives have a fitted effect of over 35% in size. Further: potency means the concentration at half of the fitted maximal effect. Conditions: HNT-34 AML viability, CellTiter-Glo luminescence, 48 h; series mostly up to 46 µM. In short, it runs like this:
(§2)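 Activity is given as area under the curve and as Z-AUC, mean-centred within each cell line. It comes from 11-point dose curves normalized to DMSO and empty wells. CellTiter-Glo luminescence was read after 48 hr drug exposure of 500 cells/well.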
A general note: ATP-based viability assays read luminescence as a measure of living cells.

The nature of assay [5]: BET inhibitor-based combinations targeting novel dependencies in MECOM-rearranged (r) AML: MV-4-11 cell line (AID 2202233). Further: potency means the concentration at half of the fitted maximal effect; nearly all actives have a fitted effect of over 45% in size. As to conditions: MV-4-11 AML viability, CellTiter-Glo luminescence, 48 h; series mostly up to 46 µM. In short, it runs like this:
as §2

The nature of assay [6]: BET inhibitor-based combinations targeting novel dependencies in MECOM-rearranged (r) AML: UCSD-AML1 cell line (AID 2202235). Further: nearly all actives have a fitted effect of over 40% in size. Further: potency means the concentration at half of the fitted maximal effect. As to conditions: UCSD-AML1 AML cells viability, CellTiter-Glo, 48 h; series mostly up to 46 µM. In short, it runs like this: as §2
The nature of assay [7]: BET inhibitor-based combinations targeting novel dependencies in MECOM-rearranged (r) AML: AML-191 cell line (AID 2202236; further: nearly all actives have a fitted effect of over 35% in size; further: potency means the concentration at half of the fitted maximal effect). As to conditions: AML-191 viability, CellTiter-Glo luminescence, 48 h; series mostly up to 46 µM. In short, it runs like this:
as §1

A short description of assay [8]: BET inhibitor-based combinations targeting novel dependencies in MECOM-rearranged (r) AML: AML-194 cell line (AID 2202237; further: nearly all actives have a fitted effect of over 40% in size; further: potency means the concentration at half of the fitted maximal effect). Conditions: AML-194 (MECOM-r AML) viability, CellTiter-Glo, 48 h; series mostly up to 46 µM. In outline: as §1
Assay [9] can be described thus: BET inhibitor-based combinations targeting novel dependencies in MECOM-rearranged (r) AML: SET-2 cell line (AID 2202231). Further: nearly all actives have a fitted effect of over 35% in size. Further: potency means the concentration at half of the fitted maximal effect.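 On viability: plate controls were DMSO treated cells for no effect and wells without cells for full effect.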 As to conditions: SET-2 AML cells viability, CellTiter-Glo luminescence, 48 h; viability: hits give low values, concentration not given here. In outline:
as §1

Records with an inconclusive call do not appear. Activity calls are given as the source filed them. The call rests on the fitted dose curve; in most records, active means well fitted curve in the direction sought with a large enough effect; inconclusive means small, poorly fitted or top-dose-only effect, or another doubt; inactive means no such curve, though single readings can be large; an effect the other way counts as inactive or inconclusive.

For `CN(C)Cc1ccc(-c2nc3cccc4c3n2CCNC4=O)cc1`, the Potency entry in assay [1], in assay [2] and in assay [3] was “inactive” in each case. Moreover, in [4], the Potency is 18.6 µM (active).
Take `COC(=O)N[C@@H](C)CNc1nccc(-c2cn(C(C)C)nc2-c2cc(Cl)cc(NS(C)(=O)=O)c2F)n1`: the Potency result in [1] and in assay [2] was “inactive” in each case. The Potency in [3] was 1.66 µM (active); in [5], 2.35 µM (active); in assay [4], 0.833 µM (active); in assay [6] it was 2.63 µM (active); in assay [7], 1.66 µM (active); in assay [8] it was 2.09 µM (active).
For the molecule `C[C@H](CN(C)C)Oc1nc(Nc2cc3cccc(Cl)c3cn2)cnc1C#N`, the Potency entry in [1] and in assay [2] was “inactive” in each case. For the same molecule, the figures for the Potency in assay [3] and in [5] were 4.68 µM (active) and 1.86 µM (active), respectively.
As for `COc1cc2nc(-c3ccc(N4CCN(C)CC4)cc3)nc(NCCN3CCOCC3)c2cc1OC`, the Potency result in assay [1] and in assay [2] was “inactive” in each case. Further, the Potency in assay [9] was 5.9 µM (active); in assay [5] it was 2.35 µM (active); in assay [4], 10.5 µM (active); in [6] it was 4.68 µM (active); in [7], 9.34 µM (active); in assay [8], 13.2 µM (active).
For the molecule `O=C(NCc1ccccc1)c1csc(Nc2ccncn2)n1`, the Potency result in assay [1] and in assay [2] was “inactive” in each case. Further, the Potency in assay [3] is 10.5 µM (active); in [5], 9.34 µM (active); in assay [4], 10.5 µM (active); in assay [6], 18.6 µM (active); in assay [7] it was 18.6 µM (active); in assay [8], 18.6 µM (active).
For orientation: viability means a read-out of living cells in per cent, often relative to untreated cells. For `O=C(O)C1=CO[C@@H](O[C@@H]2O[C@H](CO)[C@@H](O)[C@H](O)[C@H]2O)[C@@H]2C(CO)=CC[C@H]12`, the Potency result in assay [1], in assay [2], in [4], in assay [6], in assay [7] and in assay [8] was “inactive” throughout. Besides, the viability in [9] is 118% (inactive).
On to `Cc1onc(-c2ccc(F)cc2)c1COc1ccc(C(=O)N2CCS(=O)(=O)CC2)cn1`, for which the Potency entry in assay [1], in assay [2], in assay [3], in [4], in [6] and in [7] was “inactive” in each case. Besides, the Potency entry in assay [8] was “inactive”. In assay [9], the viability was 112% (inactive).
